Source: PubChem (National Center for Advancing Translational Sciences (NCATS))
KB-3-1 cytotox = kills parental KB-3-1 adenocarcinoma cells; KB-3-1 viability, CellTiter-Glo ATP luminescence, 72 h; Potency, µM (doses to about 46.1 µM), usual class: cytotoxic; actives 1.4% (n = 400,000); also: % is scaled to controls: 0 for no effect and ±100 for the full control effect; nearly all actives have a fitted effect of over 60% in size
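Here the drug-naive KB-3-1 line serves as comparator for MDR sub-line selectivity; cells received compound titrations, 72 h at 37 °C, then CellTiter-Glo readout.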
PINK1 modulator = PINK1 expression modulation; PINK1 immunofluorescence, high-content cytometry, 24 h; Potency, µM (highest dose often 76.6 µM), for the others: at the top dose activation (PINK1 increase), actives largely listed as activators; actives 0.2% (n = 410,000); active = well fitted activation curve with a large enough effect; inconclusive = small, poorly fitted or top-dose-only effect; cell line not stated here; also: % of control where 0% means no effect; nearly all actives have a fitted effect of over 65% in size
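Stable cell line, 250 cells/well, 12 h attachment; compounds pinned at 5 concentrations, 24 h; CCCP control. Fixed with nuclear dye, primary antibodies 12 h at 10 degrees C, secondary plus cell stain; laser-scanning cytometer read.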
MCF10A rerep = induces DNA re-replication in MCF 10a normal breast cells | MCF 10A DNA re-replication, Hoechst nuclear intensity, 48 h | Potency, µM (series often up to 46.1 µM), for the others: at the top dose activity, positive = re-replication, actives largely listed as activators | actives 2.9% (n = 350,000) | AID 624296; also: % of control where 0% means no effect; nearly all actives have a fitted effect of over 50% in size
SW480 rerep = DNA re-replication induction in SW480 cells; SW480 DNA re-replication, Hoechst DNA content imaging, 48 h; Potency, µM (top dose mostly 46.1 µM), for the others: top-dose re-replication activation, most hits filed as activators; actives 1.8% (n = 340,000); also: % of control where 0% means no effect; nearly all actives have a fitted effect of over 55% in size
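Hoechst fluorescence of nuclei (405 nm excitation, 500-530 nm emission) measured by plate-scanning imager after 48 hr compound exposure at 37 C; re-replication scored as increased number of nuclei with elevated intensity.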
PTAP TSG101 blk = blocks PTAP/TSG101 interaction to inhibit HIV-1 budding | Fluorescence polarization, FITC-PTAP peptide / Tsg101 binding | Q99816 | 340,000 tested, under 10 active | Potency, µM (highest dose often 115 µM), inactives show at the highest dose activity change, negative = inhibition, actives largely listed as inhibitors | AID 493005; active = well fitted inhibition curve with a large enough effect in the main read-out, with a control signal flat, not every such curve was filed as active; inconclusive = small, poorly fitted or top-dose-only effect, or effect the other way, or a change in a side signal; inactive = no such curve, though single readings can be large or run the other way; also: % of control where 0% means no effect
Target sequence (Q99816 whole entry, looked up): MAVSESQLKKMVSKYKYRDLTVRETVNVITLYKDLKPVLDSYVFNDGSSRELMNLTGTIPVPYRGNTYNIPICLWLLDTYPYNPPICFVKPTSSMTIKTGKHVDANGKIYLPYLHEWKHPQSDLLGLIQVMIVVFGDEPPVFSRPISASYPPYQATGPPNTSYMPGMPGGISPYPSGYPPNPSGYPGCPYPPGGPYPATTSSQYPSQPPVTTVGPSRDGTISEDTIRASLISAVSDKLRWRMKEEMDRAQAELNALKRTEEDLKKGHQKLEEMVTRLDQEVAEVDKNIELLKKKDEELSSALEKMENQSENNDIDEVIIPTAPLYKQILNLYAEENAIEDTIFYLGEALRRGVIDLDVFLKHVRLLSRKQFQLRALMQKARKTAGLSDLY
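FP read-out: FITC-PTAP peptide, 50 nM final, binding Tsg101 binding domain, 10 uM final; 20 min, r.t.; 10 mM HEPES pH 7.5, 0.15 M NaCl, 0.01% Tween 20, 3 mM EDTA, 0.1 mM TCEP.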
KB-V1 MDR tox = kills drug-selected multidrug resistant KB-V1 cells | Potency, µM (titrated, usually from 46.1 µM), actives largely listed as cytotoxic | KB-V1 MDR cells viability, CellTiter-Glo, 72 h | actives 3.4% (n = 400,000); also: % is scaled to controls: 0 for no effect and ±100 for the full control effect; nearly all actives have a fitted effect of over 60% in size
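Following 72 h at 37 degrees C with compound, KB-V1 cell viability was read by CellTiter-Glo luminescence, medium being phenol-red-free DMEM plus 10% FBS; concentration-response parameters came from normalized, curve-fitted qHTS data.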
Starred values were filed as active, the others as inactive; i = inactive; ? = inconclusive; / = not tested or not shown; [ ] = dose if it differs, or a comment. Hits are enriched below; roughly 6.8% of the tested compounds scored in any of these assays. Unless noted, calls follow the shape of the dose curve; as a rule, active = well fitted curve in the direction sought with a large enough effect; inconclusive = small, poorly fitted or top-dose-only effect, or another doubt; inactive = no such curve, though single readings can be large; an effect the other way counts as inactive or inconclusive. Potency is read from the fitted curve at half-maximal effect.

SMILES	KB-3-1 cytotox	PINK1 modulator	MCF10A rerep	SW480 rerep	PTAP TSG101 blk	KB-V1 MDR tox
CSc1nc(SCC(=O)NC(c2ccccc2)c2ccccc2)c2c3c(sc2n1)CN(C)CC3	?	9.8%[38.3 µM]	5.17µM*	5.8µM*	-0.7%	?
CCOc1ccccc1NC(=O)CSc1cn[nH]n1	i	-2.1%	16.4µM*	-59.4%	-1.1%	i
Cc1cccc(NC(=O)C2CCCN(c3nnc(-n4c(C)ccc4C)s3)C2)c1C (stereo not given)	/	1.3%	/	/	/	/
O=C(NCC(=O)N1CCN(S(=O)(=O)c2ccccc2)CC1)c1ccc2ccccc2c1	i	-2.1%	7.0%	-3.0%	-1.0%	11.6µM*
Clc1ccc(CSc2nnc(-c3c[nH]c4ccccc34)o2)cc1	i	6.4%[38.3 µM]	20.6µM*	0.8%	-6.0%	?
N#Cc1ccccc1S(=O)(=O)N1CCN(C(=O)C2COc3ccccc3O2)CC1 (stereo not given)	i	-0.8%	0.1%	-3.6%	-8.0%	20.6µM*
CCC(C(=O)N1CCC(C(N)=O)CC1)n1nc(C)n2c(cc3occc32)c1=O (stereo not given)	i	2.4%	1.0%	-3.5%	-8.8%	i
COc1ccc(CCNC(=O)CCc2c(C)nc3c(c(C)nn3-c3ccccc3)c2C)c(OC)c1	i	-0.1%	/	/	/	i
CCNC(=O)c1cc(NC(=O)COC)cc2nc(-c3ccncc3)n(C)c12	/	0.3%	/	/	/	/
O=C1CCC/C1=C\c1ccccc1	i	-0.7%	-0.9%	-0.6%	2.1%	i
COc1ccc2c(c1)C(=O)N1[C@H]3c4cc(Br)ccc4OC[C@@H]3[C@H](c3ccccc3)[C@]1(C)C(=O)N2	?	8.8%	4.11µM*	20.6µM*	2.0%	?
COc1ccccc1CN1CCOc2ccc(C(C)(O)COc3ccccc3)cc2C1 (stereo not given)	/	-1.3%	/	/	/	/
O=C(NCCc1ccccc1)c1ccccc1Cl	i	0.1%	7.6%	-4.0%	4.4%	i
CCN(CC)S(=O)(=O)c1ccc(-c2nnc(SCC(=O)N3c4ccccc4CC3C)n2CC)cc1 (stereo not given)	i	-1.5%	2.6%	-4.6%	0.0%	20.6µM*
CC(C)(Oc1ccc(Cl)cc1)C(=O)Nc1ccc(-c2nc3ncccc3o2)cc1	i	1.0%	/	/	/	i
COc1ccc(NC(=O)c2c(F)cccc2F)cc1S(=O)(=O)Nc1ccc(Br)cc1	i	-0.1%	?	?	-3.0%	10.3µM*
COc1ccc(NS(=O)(=O)c2ccc(OC)c(NC(=O)CNC(=O)c3ccc(OC)cc3)c2)cc1	i	5.6%	16.9%	-16.7%	-6.2%	i
COc1ccccc1NC(=O)CSc1oc(-c2ccco2)nc1S(=O)(=O)c1ccc(C)cc1	i	-0.1%	/	/	/	i
O=C(Nc1ccc2c(c1)OCCO2)c1cccc(S(=O)(=O)N2CCOCC2)c1	i	?	3.6%	6.0%	4.3%	20.6µM*
c1ccc2c(Nc3ccc4c(c3)OCCO4)c3c(nc2c1)CCCC3	i	39.8µM*	-7.2%	4.9%	3.0%	?
CC(=O)Nc1ccc(S(=O)(=O)NNC(=O)NC23CC4CC(CC(C4)C2)C3)cc1	i	-0.8%	3.2%	6.4%	-1.5%	i
Cc1ccc(CNC(=O)Cc2ccc(-n3c(=O)[nH]c4ccsc4c3=O)cc2)cc1	1.3µM*	?	2.06µM*	6.51µM*	-6.6%	i
Cc1ccc(S(=O)(=O)N2CCc3cc(C(=O)Nc4c(C)cccc4C(C)C)ccc32)cc1	i	-0.1%	/	/	/	i
O=C(NCc1ccc(F)cc1)c1ccc2oc(=O)n(Cc3ccccc3)c2c1	i	-0.4%	/	/	/	i
COc1ccc2c(c1)C(=O)N1[C@H]3c4cc(Cl)ccc4OC[C@@H]3[C@H](c3ccccc3)[C@]1(C)C(=O)N2	?	2.6%	?	9.2µM*	-9.1%	?
SMILES	KB-3-1 cytotox	PINK1 modulator	MCF10A rerep	SW480 rerep	PTAP TSG101 blk	KB-V1 MDR tox
Cc1cc(C(=O)COC(=O)c2ccc[nH]c2=O)c(C)n1-c1ccccc1	i	0.7%	-1.8%	-37.7%	-3.9%	18.4µM*
CN(CC(=O)Nc1cccc(F)c1)C(=O)c1ccc2c(c1)CC(c1ccccc1)OC2=O (stereo not given)	18.4µM*	8.6%	18.4µM*	18.4µM*	-1.0%	?
COc1cc(C(C[N+](=O)[O-])c2c(-c3ccccc3)cc3ccccn23)cc(OC)c1OC (stereo not given)	?	11.7%	?	11.6µM*	-1.3%	i
CCN(CC)CCCNC(=O)c1sc2nc3n(c(=O)c2c1C)CCCCC3	i	-0.2%	/	/	/	i
COc1ccc(/C=C2\N=C(c3ccccc3Cl)NC2=O)cc1	?	4.5%	13µM*	10.3µM*	-1.7%	?
CCn1c(N2CCN(S(=O)(=O)c3ccc(F)cc3)CC2)nc2ccccc21	?	-2.7%	4.7%	-10.0%	-1.6%	11.6µM*
COCCNC(=O)c1ccc2c(c1)nc(C)n2-c1cccc(Cl)c1	i	0.1%	5.0%	-26.7%	-4.8%	i
COc1ccccc1CCNC(=O)Cn1ccc2cc(S(=O)(=O)N3CCCCC3)ccc21	i	4.2%	/	/	/	i
CCc1c(C)sc(NC(=O)/C=C/C(=O)O)c1C(N)=O	i	0.1%	-1.4%	-4.3%	1.5%	i
CC(=O)N1N=C(c2ccccc2)CC1c1cn(Cc2ccccc2)c2ccccc12 (stereo not given)	?	11.2%	20.6µM*	?	-0.6%	14.6µM*
O=C(CCCc1nc2ccccc2s1)N1CCN(S(=O)(=O)c2cccs2)CC1	i	-1.4%	?	7.4%	-0.2%	23.1µM*
CCOC(=O)c1c(C)oc2nc(C)nc(NCCCN3CCN(c4cccc(C)c4)C(C)C3)c12 (stereo not given)	i	-0.1%	/	/	/	i
COc1ccc(-c2coc3cc4oc(=O)c5ccccc5c4cc23)cc1F	?	1.7%	?	2.51µM*	1.6%	?
COc1cc(C(Nc2ccccn2)c2ccc3ccc(C)nc3c2O)cc(OC)c1O (stereo not given)	?	-1.7%	13µM*	20.6µM*	-0.6%	16.4µM*
Cc1cc(C(=O)Nc2ccccc2-c2nc(CNC(=O)c3cscn3)c(C)o2)c(C)o1	/	0.3%	/	/	/	/
COc1ccccc1NC(=O)CSc1nc(C)c2c(c1C#N)CCCC2	i	15.9%	6.8%	6.4%	-3.4%	7.31µM*
CN(C)c1nc(N)c2ncc(=S)[nH]c2n1	i	-0.1%	29.1µM*	?	-5.9%	i
O=C(C1CCN(S(=O)(=O)Cc2ccccc2)CC1)N1CCN(c2ccc(F)cc2)CC1	/	1.4%	/	/	/	/
COc1cccc(Cn2c(=O)c(C)nc3cnc(Nc4ccccc4)nc32)c1	/	7.3%	/	/	/	/
O=[N+]([O-])c1ccc(N2N=C(c3ccco3)CC2c2ccccc2)cc1 (stereo not given)	i	-1.3%	8.2µM*	?	0.4%	i
Cc1ccc(/C=C2/Sc3ccccc3N(CC(=O)NCCCOC(C)C)C2=O)cc1	i	3.6%	?	-111.1%	0.2%	23.1µM*
